Compound activity: PubChem BioAssay, The Scripps Research Institute Molecular Screening Center
GPR151 ag – activators of human GPR151 | Q8TDV0 | PathHunter beta-arrestin GPR151 cells, luminescence | activation, % at 11.2 µM | actives 1% (n = 650,000) | AID 1508602; in the data active = activation above about 4.9%;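 note: 0% = median of compound wells and 100% = cells with positive control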
Target sequence (Q8TDV0 whole entry, looked up): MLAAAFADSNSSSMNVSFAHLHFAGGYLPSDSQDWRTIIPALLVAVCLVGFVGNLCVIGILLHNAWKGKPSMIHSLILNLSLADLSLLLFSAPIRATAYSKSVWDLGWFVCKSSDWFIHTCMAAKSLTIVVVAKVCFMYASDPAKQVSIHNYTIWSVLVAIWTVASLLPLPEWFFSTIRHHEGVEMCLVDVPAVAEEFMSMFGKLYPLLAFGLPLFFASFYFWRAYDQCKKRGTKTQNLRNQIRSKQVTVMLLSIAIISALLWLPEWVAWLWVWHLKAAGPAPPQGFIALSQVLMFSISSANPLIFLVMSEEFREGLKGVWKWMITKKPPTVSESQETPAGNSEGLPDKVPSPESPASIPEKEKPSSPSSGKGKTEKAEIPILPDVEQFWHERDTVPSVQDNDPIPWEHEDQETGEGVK
TEAD-YAP block – TEAD-YAP interaction inhibition. HEK-TIYL cells, TEAD-Gal4/YAP UAS-luciferase luminescence. inhibition, % at 9.12 µM. actives 1.4% (n = 640,000). AID 1259422; in the data active = inhibition above about 32%;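 note: 0% = median of test compound wells and 100% = reference inhibitor wells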
FBW7 act – human FBW7 E3 ligase activation, primary screen; AlphaScreen FBW7–phospho-cyclin E peptide binding, activator screen; normalized activity (activation), % at 26.1 µM; actives 0.13% (n = 650,000); AID 1259310; in the data active = normalized activity above about 1.9%;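 note: purified mutant Fbw7 with reduced substrate affinity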
MITF inh – inhibitors of human MITF; AID 1259374; AlphaScreen MITF homodimerization, bead proximity signal; actives 0.91% (n = 650,000); inhibition, % at 2.6 µM; O75030; in the data active = inhibition above about 50%;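 note: 0% = vehicle wells with protein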
MITF inh conf – confirmation of human MITF inhibitors; inhibition, % at 2.6 µM; AlphaScreen MITF homodimerization, biotin/His-MITF beads; shares compounds with MITF inh; AID 1259372; actives 16% (n = 4,700);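 active = inhibition above a cutoff derived from the DMSO control wells, cut at about 28% in these data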;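 note: 0% = MITF dimer wells with DMSO only; inhibitors lower the bead chemiluminescence by keeping MITF from dimerizing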
AlphaScreen intf2 – counter-screen: compounds optically interfering with AlphaScreen; shares compounds with MITF inh; actives 7.6% (n = 4,700); inhibition, % at 2.6 µM; LysRS AlphaScreen counterscreen, signal interference, triplicate; AID 1259376;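 active = inhibition above a cutoff derived from the DMSO control wells, cut at about 30% in these data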
* = called active by the depositor; x = not tested or not shown. This is a sample that favours compounds with a hit; in the whole collection about 3.5% have one here.

SMILES | GPR151 ag | TEAD-YAP block | FBW7 act | MITF inh | MITF inh conf | AlphaScreen intf2
COc1cccc(CN2CCN(CC3CC=CCC3)CC2)c1OC (stereo unspecified) | -0.8 | 7.3 | -0.3 | 80.8* | 12.4 | 19.1
O=C(CNC1CCCCC1)NC(c1ccccc1)c1ccccc1 | 0.7 | -0.6 | -0.1 | 51.9* | 12.1 | 8.6
Cc1nn(CC(=O)NCc2ccccc2)c(=O)c2c1sc1ccccc12 | 0.0 | -7.3 | -0.1 | 10.5 | x | x
CCOC(=O)/C(C#N)=C\c1cn(CCC(=O)O)nc1-c1ccc(F)cc1 | -1.8 | -8.4 | 0.0 | 43.8 | x | x
COc1ccc(CN2CCN(C(=O)c3cccnc3)CC2)c(OC)c1 | 0.5 | -4.4 | -0.1 | 43.5 | x | x
COc1ccccc1C1(O)CC2CCC(C1)N2C(=O)c1cccnc1 (stereo unspecified) | -0.5 | 10.1 | 0.0 | 73.0* | 7.8 | 16.3
Cc1ccc([N+](=O)[O-])cc1S(=O)(=O)Nc1ccc(N)cc1 | -1.5 | -1.1 | -0.1 | 9.3 | x | x
COc1ccccc1/C=C/CN1CC(C)OC(C)C1 (stereo unspecified) | 2.9 | 2.1 | 0.2 | 52.9* | -0.1 | -2.5
O=C(NCc1nnc2n1CCN(CC(c1ccccc1)c1ccccc1)CC2)C1CCOC1 (stereo unspecified) | -0.3 | -0.6 | 0.5 | 2.5 | x | x
CCCCN1CCN(c2ccc(C(F)(F)F)cn2)C1=O | 4.8 | -27.5 | 0.2 | 4.8 | x | x
CCCC(=O)Nc1ccc2c(c1)C(=O)N(C1CCCCC1)C2=O | -1.1 | 10.5 | 0.5 | 57.6* | -5.3 | -8.4
COc1ccccc1NC(=O)c1ccc(SCC(=O)NC(c2ccccc2)c2ccccc2)c([N+](=O)[O-])c1 | 0.7 | 0.8 | 0.1 | 3.0 | x | x
COCCN1CCN(Cc2nc(Nc3ccccc3)c3ccccc3n2)CC1 | -1.1 | -4.7 | -0.1 | 0.4 | x | x
Cc1cc(Cl)c(OCCOCCn2ccnc2)c(Br)c1 | 1.5 | -6.6 | -0.1 | 75.2* | 17.1 | 19.7
COc1cccc(CN2CCN(C(=O)c3cccnc3)CC2)c1 | 1.0 | 6.3 | -0.2 | 70.3* | 14.8 | -5.9
COc1ccc(-c2csc(-c3cc4cccc(OC)c4oc3=O)n2)cc1 | -1.0 | 10.5 | 0.5 | -3.4 | x | x
Fc1ccc(CN2CCN(C3CCC(c4ccccc4)CC3)CC2)cc1 (stereo unspecified) | 0.7 | -0.8 | 0.0 | 65.8* | 1.1 | 8.6
CCC(Sc1nc2ncccc2[nH]1)C(=O)NCCOC (stereo unspecified) | 0.1 | 1.4 | 0.0 | 2.9 | x | x
CCOCCn1c(=O)c2c(nc3n(-c4cc(Cl)ccc4C)c(C)cn23)n(C)c1=O | -0.2 | -2.6 | 0.3 | 17.0 | x | x
O=C(CNS(=O)(=O)c1ccc(Br)cc1)Nc1cccc(F)c1 | 0.7 | -0.8 | 0.1 | 11.7 | x | x
c1cn(-c2ccc(Nc3nc4ncnc(NCCN5CCOCC5)c4[nH]3)cc2)cn1 | 1.2 | -6.3 | -0.1 | 87.7* | 5.8 | 19.6
CC(C)C[C@H]1NC(=O)[C@@H]2C[C@H](NCc3nc(-c4ccc(F)cc4)cs3)CN2C1=O | -0.6 | -2.2 | 0.2 | -14.2 | x | x
CC1(C)NC(=O)N(CC(O)COc2ccc3ccccc3c2Br)C1=O (stereo unspecified) | 2.6 | -12.9 | -0.1 | -5.5 | x | x
O=C(Nc1ccncc1)c1ccc(NC(=O)c2cccc(I)c2)cc1 | 0.6 | 17.8 | -0.2 | -4.5 | x | x
O=C(CC1(O)C(=O)Nc2ccccc21)c1ccc([N+](=O)[O-])cc1 (stereo unspecified) | 0.4 | -0.9 | 0.2 | 7.6 | x | x
SMILES | GPR151 ag | TEAD-YAP block | FBW7 act | MITF inh | MITF inh conf | AlphaScreen intf2
COc1ccccc1OCC(=O)Oc1coc(CSc2nc(C)cc(C)n2)cc1=O | -3.1 | -8.8 | -0.3 | 8.7 | x | x
Nc1n[nH]c(CC(=O)N(Cc2ccccc2)C2(C(=O)Nc3ccccc3)CCCCC2)n1 | -0.2 | -2.1 | -0.4 | 70.4* | 109.2* | 100.6*
Cn1c(=O)c2c(nc(NCCCO)n2Cc2ccc(Cl)cc2)n(C)c1=O | 4.2 | 0.1 | -0.1 | -9.9 | x | x
c1cc(CN2CCN(C3CCCC3)CC2)ccn1 | -1.4 | 3.7 | 0.5 | 78.5* | 6.8 | 14.1
O=C(NO)c1nc[nH]c1C(=O)NO | -2.1 | -1.4 | -0.2 | 98.4* | 98.9* | 100.6*
CNC(=O)c1cc(F)ccc1Nc1cc(Nc2ccc3c(c2)CC(=O)N3)ncc1C(F)(F)F | -1.8 | 1.4 | -0.1 | 4.1 | x | x
O=C(CC1CCCC1)N1CCN(c2ccc(-c3ccccn3)nn2)CC1 | -1.4 | -15.3 | -1.3 | 110.8* | 110.9* | 100.6*
C=CCN(CC=C)CCCOc1ccc(C)cc1OC | -2.1 | -2.1 | 0.8 | 55.1* | 10.9 | 6.6
CCOc1ccc2nc(NC3OC(=O)c4c3ccc(OC)c4OC)sc2c1 (stereo unspecified) | -2.1 | 1.0 | 0.0 | 21.2 | x | x
CC(C)Nc1ncnc2c1c(-c1ccccc1)cn2-c1cccc(C(F)(F)F)c1 | 0.5 | 1.3 | -0.1 | -3.2 | x | x
Clc1ccccc1CN1CCN(C2CCCCC2)CC1 | 1.3 | -14.6 | 0.1 | 65.4* | 12.9 | 15.0
CNC(=O)/C(=C\c1ccc([N+](=O)[O-])cc1)NC(=O)c1ccco1 | 0.2 | 2.7 | 0.0 | 9.3 | x | x
C=CCc1cc(Cl)ccc1OCCNCCN1CCOCC1 | 0.2 | 4.7 | 0.4 | 76.3* | -9.2 | 0.5
COc1ccc(Cl)c2sc(NC(=O)COc3ccccc3)nc12 | 1.6 | -5.5 | 0.1 | 12.2 | x | x
Cc1c(C#N)c(O)n(CCCO)c(=O)c1N=Nc1c(C)n(C)n(-c2ccccc2)c1=O | 1.1 | 15.1 | -0.7 | 83.5* | 23.1 | 100.3*
Fc1ccc(CN2CCN(C3CCN(Cc4ccccc4)CC3)CC2)cc1 | 0.2 | 8.5 | 0.0 | 14.1 | x | x
O=C(c1ccncc1)N1CCN(Cc2ccco2)CC1 | -0.6 | -10.5 | 0.0 | 75.6* | 4.2 | 0.4
COc1ccccc1N1CCN(Cc2ccc(OC)c(OC)c2OC)CC1 | 0.2 | 3.7 | -0.1 | 27.6 | x | x
Cc1cc(Cl)c(OCCOCCN2CCOCC2)c(Br)c1 | 0.1 | -10.3 | -0.2 | 72.0* | -10.9 | -6.7
Cc1ccc(N2CC(NC(=O)c3ccccc3C(F)(F)F)CC2=O)cc1C (stereo unspecified) | 0.5 | -2.5 | 0.3 | -2.3 | x | x
COc1ccc(/C=C/C(=O)OCC(=O)c2ccc(Cl)s2)cc1OC | 1.9 | -1.6 | -0.2 | -2.3 | x | x
COc1cc(OC)c(OC)cc1CN1CCN(Cc2cccc(C)c2)CC1 | 0.5 | 0.0 | 0.2 | 83.1* | -1.6 | 15.8
CN(C(=S)NC(=O)C1(C)CC1(Cl)Cl)c1ccccc1 (stereo unspecified) | -0.6 | -3.0 | 0.0 | 50.6* | -1.0 | 17.6
Cc1c(CN2C(=O)c3cccc(N4CCN(C(=O)CC(C)(C)C)CC4)c3C2=O)cnn1C | -0.9 | -9.2 | 0.0 | -11.4 | x | x
Cc1ccc(N2C(=O)C3ON(c4ccccc4)C(c4ccc([N+](=O)[O-])cc4)C3C2=O)cc1 (stereo unspecified) | 1.5 | -1.4 | -0.1 | 60.7* | 5.1 | -4.4
